Measurements taken from PubChem BioAssay (NCI).
The panel holds about 83,000 compounds, 20% with a hit somewhere; the sample as a whole holds those more often.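 Percent growth is the endpoint: 0 to 100 indicates growth inhibition (40 means 60% inhibition), 0 means no net growth, and negative values indicate cell death.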 Activity calls are given as the source filed them. Rule for the calls: active = growth percent below 10; inactive = the rest.

Experiments:
Assay in all cases: NCI-60 one-dose screen, 48 h (100 = growth as untreated, 0 = no growth, -100 = all killed)
Conditions in all cases: 10 µM unless noted
NCI-H23 lung = test system: NCI-H23 lung
NCI-H226 lung = test system: NCI-H226 lung
NCI-H322M lung = test system: NCI-H322M lung
HOP-62 NSCLC = test system: HOP-62 NSCLC
NCI-H460 lung = test system: NCI-H460 lung
HOP-92 NSCLC = test system: HOP-92 NSCLC
NCI-H522 lung = test system: NCI-H522 lung
A549/ATCC NSCLC = test system: A549/ATCC NSCLC
786-0 renal = test system: 786-0 renal
COLO 205 colon = test system: COLO 205 colon

Measured: growth

Oc1c(I)cc(I)cc1CNCCN(Cc1ccccn1)Cc1ccccn1
active: NCI-H23 lung -14% | NCI-H226 lung -65.1% | NCI-H322M lung -30.4% | HOP-62 NSCLC -65.1% | NCI-H460 lung -56.5% | HOP-92 NSCLC -61.8% | NCI-H522 lung -27.6% | A549/ATCC NSCLC -33.3% | 786-0 renal -95.2% | COLO 205 colon -34.6%

O=S(=O)(NCCNc1nccc(-c2c(-c3ccc(F)c(O)c3)nc3sccn23)n1)c1ccc(O)cc1
inactive: NCI-H23 lung 54.6% | NCI-H226 lung 37.4% | NCI-H322M lung 70.8% | HOP-62 NSCLC 78.7% | NCI-H460 lung 40% | HOP-92 NSCLC 47.7% | NCI-H522 lung 25.4% | A549/ATCC NSCLC 35.3% | 786-0 renal 49.6% | COLO 205 colon 34.7%

COc1ccc(-c2nn(-c3cccc(Cl)c3)cc2-c2cc(-c3ccc(Br)cc3)nc(N)n2)cc1
inactive: NCI-H23 lung 87.3% | NCI-H226 lung 86% | NCI-H322M lung 80.4% | HOP-62 NSCLC 88% | NCI-H460 lung 93.9% | HOP-92 NSCLC 91% | NCI-H522 lung 68.3% | A549/ATCC NSCLC 81.2% | 786-0 renal 88.1% | COLO 205 colon 102%

Nc1ncnc2c1c(-c1cccc(Cl)c1)nn2CC(=O)N1CCOCC1
inactive: NCI-H23 lung 97.5% | NCI-H226 lung 93% | NCI-H322M lung 102% | HOP-62 NSCLC 109% | NCI-H460 lung 107% | HOP-92 NSCLC 105% | NCI-H522 lung 102% | A549/ATCC NSCLC 99.9% | 786-0 renal 94.8% | COLO 205 colon 116%

CC1=C2[C@@H](CC1)[C@]1(C)O[C@@](C(C)C)(C[C@H]1OC(=O)[C@H](C)O)[C@H]2OC(=O)/C=C/c1ccccc1
inactive: NCI-H23 lung 90.7% | NCI-H226 lung 84.2% | NCI-H322M lung 85.9% | HOP-62 NSCLC 80.9% | NCI-H460 lung 88.9% | HOP-92 NSCLC 55.9% | NCI-H522 lung 74% | A549/ATCC NSCLC 66.9% | 786-0 renal 66.5% | COLO 205 colon 98.8%

c1ccc2cc(C[n+]3ccn(CCCCCCCCCCn4cc[n+](Cc5ccc6ccccc6c5)c4)c3)ccc2c1
active: NCI-H23 lung 5.67% | HOP-62 NSCLC -4.86% | HOP-92 NSCLC -23.6% | NCI-H522 lung -72.3% | COLO 205 colon -81.1%
inactive: NCI-H226 lung 39.5% | NCI-H322M lung 34.5% | NCI-H460 lung 11% | A549/ATCC NSCLC 18.5% | 786-0 renal 35.6%

CC/C=C\C[C@H](O)C/C=C1/C(=O)C=C[C@@H]1C/C=C\CCCC(=O)N(C)C
active: NCI-H23 lung -27% | NCI-H226 lung -51.3% | HOP-62 NSCLC -40.2% | NCI-H460 lung -26.3% | HOP-92 NSCLC -4.76% | NCI-H522 lung -88.2% | A549/ATCC NSCLC -35.6% | 786-0 renal -66.2% | COLO 205 colon -58.6%
inactive: NCI-H322M lung 18.3%

O=C1/C(=C/c2cn(-c3ccccc3)nc2-c2ccccc2)SC(=S)N1C1CCCCC1
inactive: NCI-H23 lung 96.1% | NCI-H226 lung 92% | NCI-H322M lung 105% | HOP-62 NSCLC 101% | NCI-H460 lung 103% | HOP-92 NSCLC 46.9% | NCI-H522 lung 91.5% | A549/ATCC NSCLC 103% | 786-0 renal 106% | COLO 205 colon 117%

Nc1n[nH]c2ccc([C@H]3[C@@H]4C5CCC(C5)[C@@H]4c4c(ccc5[nH]ncc45)N3S(=O)(=O)C3CC3)cc12 (stereo not given in full)
inactive: NCI-H23 lung 16.3% | NCI-H322M lung 38.6% | HOP-62 NSCLC 41.1% | HOP-92 NSCLC 67.7% | A549/ATCC NSCLC 17.1% | 786-0 renal 31.3%
active: NCI-H226 lung -16.9% | NCI-H460 lung 5.9% | NCI-H522 lung 7.23% | COLO 205 colon -0.398%

COc1cc(-c2cncn2-c2ccc(-c3nc4ccc(F)cc4s3)cc2)ccc1F
inactive: NCI-H23 lung 71% | NCI-H226 lung 85.2% | NCI-H322M lung 103% | HOP-62 NSCLC 102% | NCI-H460 lung 35.4% | HOP-92 NSCLC 94.3% | NCI-H522 lung 55.9% | A549/ATCC NSCLC 69.1% | 786-0 renal 90.8% | COLO 205 colon 82.7%

CCOc1ccccc1Cn1ccnc1CCc1c(Cl)c(O)cc(O)c1C(=O)OC
inactive: NCI-H23 lung 95.4% | NCI-H226 lung 102% | NCI-H322M lung 83% | HOP-62 NSCLC 85.9% | NCI-H460 lung 104% | HOP-92 NSCLC 90.4% | NCI-H522 lung 76.2% | A549/ATCC NSCLC 87.7% | 786-0 renal 101% | COLO 205 colon 102%

COc1cc(NS(=O)(=O)c2ccc(-c3cnc(C4CC4)o3)cc2)ccc1F
inactive: NCI-H23 lung 33.6% | NCI-H226 lung 36.7% | NCI-H322M lung 49.5% | HOP-62 NSCLC 41.8% | NCI-H460 lung 18.7% | HOP-92 NSCLC 33.8% | A549/ATCC NSCLC 34.4% | 786-0 renal 31.4%
active: NCI-H522 lung 0.251% | COLO 205 colon 3.71%

NS(=O)(=O)c1ccc(N=Nc2c(O)n(Cc3ccccc3)c3ccc(Cl)cc23)cc1
inactive: NCI-H23 lung 91.2% | NCI-H226 lung 34.1% | NCI-H322M lung 84% | HOP-62 NSCLC 64.3% | NCI-H460 lung 64.9% | HOP-92 NSCLC 97.8% | NCI-H522 lung 69.1% | A549/ATCC NSCLC 82.9% | 786-0 renal 48% | COLO 205 colon 94.3%

O=c1scc(-c2ccc(C(F)(F)F)cc2)s1
inactive: NCI-H23 lung 89% | NCI-H226 lung 91% | NCI-H322M lung 90.5% | HOP-62 NSCLC 92.3% | NCI-H460 lung 102% | HOP-92 NSCLC 81% | NCI-H522 lung 67.5% | A549/ATCC NSCLC 79.1% | 786-0 renal 90.3% | COLO 205 colon 131%

COc1cc(-c2nccc3[nH]c(-c4ccc5cc[nH]c5c4)nc23)cc(OC)c1OC
inactive: NCI-H23 lung 26.1% | NCI-H226 lung 19.3% | NCI-H322M lung 45%
active: HOP-62 NSCLC -19.6% | NCI-H460 lung 2.58% | HOP-92 NSCLC -8.58% | NCI-H522 lung -59.5% | A549/ATCC NSCLC -28.5% | 786-0 renal -56% | COLO 205 colon -71.5%

Cc1cc(N2CCN(CCNc3ccnc4cc(Cl)ccc34)CC2)nc(N2CCOCC2)n1
inactive: NCI-H23 lung 42.8% | NCI-H226 lung 79.5% | NCI-H322M lung 74.9% | HOP-62 NSCLC 81.4% | NCI-H460 lung 64.6% | HOP-92 NSCLC 47.7% | NCI-H522 lung 76.5% | A549/ATCC NSCLC 71.4% | 786-0 renal 74% | COLO 205 colon 11.6%

N#Cc1ccc2c(c1)C(=O)c1c-2n(CCCN)c(=O)c2cc([N+](=O)[O-])ccc12
active: NCI-H23 lung -57.6% | NCI-H226 lung -71.6% | NCI-H322M lung -81.5% | HOP-62 NSCLC -89.5% | NCI-H460 lung -100% | HOP-92 NSCLC -2.3% | NCI-H522 lung -72.2% | A549/ATCC NSCLC -100% | 786-0 renal -90% | COLO 205 colon -100%

Clc1ccc2c(c1)C(c1c[nH]c3ccccc13)(c1c[nH]c3ccccc13)CCO2
active: NCI-H522 lung -62.7%
inactive: NCI-H23 lung 93.5% | NCI-H226 lung 79.7% | NCI-H322M lung 90.8% | HOP-62 NSCLC 46.4% | NCI-H460 lung 85.3% | HOP-92 NSCLC 43.1% | A549/ATCC NSCLC 24.6% | 786-0 renal 80.8% | COLO 205 colon 51.4%

CCN(CC)Cc1cc(C=C2C(=O)NC(=S)NC2=O)cc(OC)c1O
inactive: NCI-H23 lung 98.1% | NCI-H226 lung 107% | NCI-H322M lung 103% | HOP-62 NSCLC 106% | NCI-H460 lung 104% | HOP-92 NSCLC 104% | NCI-H522 lung 104% | A549/ATCC NSCLC 109% | 786-0 renal 104% | COLO 205 colon 117%

CCOC(=O)c1cc(C)n(-c2ccc(C(=O)O)cc2)c1C
inactive: NCI-H23 lung 89.4% | NCI-H226 lung 98.6% | NCI-H322M lung 114% | HOP-62 NSCLC 88.1% | NCI-H460 lung 44.1% | HOP-92 NSCLC 100% | NCI-H522 lung 65.8% | A549/ATCC NSCLC 91.4% | 786-0 renal 101% | COLO 205 colon 89.8%

COCCn1cc(-c2nc(-c3cc4cccnc4[nH]3)cs2)c2cc(OC)ccc21
active: NCI-H23 lung 8.67% | NCI-H460 lung 7.21% | HOP-92 NSCLC 4.04%
inactive: NCI-H226 lung 28.8% | NCI-H322M lung 21.2% | HOP-62 NSCLC 13.4% | NCI-H522 lung 41.6% | A549/ATCC NSCLC 24.8% | 786-0 renal 28.5% | COLO 205 colon 49.4%

Nc1cnc(C(=O)NNc2nc3cc(F)ccc3n3cccc23)cn1
active: NCI-H460 lung 7.9% | COLO 205 colon 9.48%
inactive: NCI-H23 lung 44% | NCI-H226 lung 49.5% | NCI-H322M lung 26.3% | HOP-62 NSCLC 33% | HOP-92 NSCLC 64.2% | NCI-H522 lung 16.7% | A549/ATCC NSCLC 38.8% | 786-0 renal 37.7%

CCCc1c(OC(=O)c2ccccc2)nc2[nH]c(=O)sc2c1C
inactive: NCI-H23 lung 99% | NCI-H226 lung 89.9% | NCI-H322M lung 101% | HOP-62 NSCLC 95.6% | NCI-H460 lung 103% | HOP-92 NSCLC 93.3% | NCI-H522 lung 87.4% | A549/ATCC NSCLC 99.6% | 786-0 renal 106% | COLO 205 colon 101%

CCN(CC)CCCCCNc1cc(OC(=O)c2ccc(Cl)cc2)cc2cccnc12
inactive: NCI-H23 lung 93.9% | NCI-H226 lung 105% | NCI-H322M lung 106% | HOP-62 NSCLC 95.8% | NCI-H460 lung 110% | HOP-92 NSCLC 38.2% | NCI-H522 lung 24.4% | A549/ATCC NSCLC 95.3% | 786-0 renal 106% | COLO 205 colon 33.9%

COc1ccc(-c2cc(-c3cccnc3)nc3sc4c(=O)[nH]c(-c5ccc(Cl)cc5)nc4c23)cc1OC
inactive: NCI-H23 lung 98.8% | NCI-H226 lung 79.1% | NCI-H322M lung 104% | HOP-62 NSCLC 88.3% | NCI-H460 lung 90.9% | HOP-92 NSCLC 75.1% | NCI-H522 lung 78.6% | A549/ATCC NSCLC 82.8% | 786-0 renal 89.2% | COLO 205 colon 91.2%

CC(=O)c1c(C)nc(SCC(=O)Nc2cccc(O)c2)n1-c1ccc(Cl)cc1
inactive: NCI-H23 lung 94.3% | NCI-H226 lung 107% | NCI-H322M lung 91.2% | HOP-62 NSCLC 105% | NCI-H460 lung 94.5% | HOP-92 NSCLC 100% | NCI-H522 lung 83.9% | A549/ATCC NSCLC 96.2% | 786-0 renal 102% | COLO 205 colon 118%

C=C(C)[C@@H]1CCC[C@]2(COS(=O)(=O)c3ccc(C)cc3)CC[C@]3(C)[C@@H](CC[C@@H]4[C@@]5(C)CCCNC(C)(C)[C@@H]5CC[C@]43C)[C@@H]12
inactive: NCI-H23 lung 25.7% | NCI-H226 lung 82.1% | NCI-H322M lung 39.7% | HOP-62 NSCLC 69% | HOP-92 NSCLC 19%
active: NCI-H460 lung -49.1% | NCI-H522 lung -41% | A549/ATCC NSCLC -12% | 786-0 renal -77.5% | COLO 205 colon -86.1%
